Results reported in the supplement of paper PMC6555819.

How the values were obtained:
Experiment in all cases: PBM binding z-score (relative to random genomic background probes); higher = stronger binding; sequences stand for … in GC…GCGATTGACAGCGTAGAATGAAGG
[1] = tested on: RARb homodimer (NR concentration 270 nM)
Summary of the method: (§1)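 Random background probes are the reference for binding z-scores. These scores derive from regression-normalized fluorescence on custom Agilent 4×180K protein-binding microarrays incubated 1 h with ligand-free nuclear receptor dimers. Binding was detected with antibodies against each partner (one per run).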

[2] = tested on: RARg:RXRa (NR concentration 270 nM, RXRa partner concentration 90 nM)
Summary of the method: as §1

[3] = tested on: RARg homodimer (NR concentration 270 nM)
Summary of the method: as §1

[4] = tested on: RXRa DBDmut IVT, anti-RXR (DBD mutation: RXRa K156A/R161A, NR concentration 90 nM)
Summary of the method: as §1

[5] = tested on: RXRa homodimer (NR concentration 180 nM)
Summary of the method: as §1

[6] = tested on: THRa:RXRa (NR concentration 90 nM, RXRa partner concentration 90 nM)
Summary of the method: as §1

[7] = tested on: THRa homodimer (NR concentration 90 nM)
Summary of the method: as §1

[8] = tested on: VDR homodimer (NR concentration 270 nM)
Summary of the method: as §1

Row | Sequence | PBM binding z-score [1] | PBM binding z-score [2] | PBM binding z-score [3] | PBM binding z-score [4] | PBM binding z-score [5] | PBM binding z-score [6] | PBM binding z-score [7] | PBM binding z-score [8]
1 | CAAACTCGGTCACAGAGGTCAAAGTCCGTGCGTA | 5.29 | 6.57 | 6.96 | 2.49 | 6.63 | 4.04 | 1.73 | 5.74
2 | ACAGACAGGTGAGTGAAGGTAACTCTGCTGGACG | 0.091 | 0.24 | 0.455 | -0.298 | 0.622 | 1.52 | -0.492 | -0.195
3 | ACTACTAGTTGAGACGAGGGCAACCGATAGGTTG | 1.18 | 0.816 | 0.767 | 0.00344 | 0.506 | 2.46 | 0.219 | 0.599
4 | CATACAGGGTCAGCAAGGCCAGAGTAGGGACGGC | 3.4 | 4.63 | 5.18 | 1.92 | 4.64 | 3.29 | 1.03 | 2.08
5 | CCTGCTAGATCAATGGTCAGCTAAAGCAGCTCGC | -0.343 | -0.647 | -0.492 | 0.00874 | -0.596 | -0.908 | -1.01 | -0.711
6 | ACTAGCAGGCCAAGTCTGGGTCACTCAAACAAAG | 2.36 | 2.25 | 1.48 | -0.171 | 0.902 | 2.35 | 0.768 | 0.0682
7 | CCTAGCAGGCCTATCTGGGTCACTCAAGGCTTGA | 1.68 | 0.716 | 0.616 | -0.488 | 0.644 | 2.3 | 0.219 | -0.239
8 | CCTAGCAGGCCAAGCTGGGTCACTCAAGGCTTGA | 2.2 | 1.64 | 1.65 | -0.265 | 1.17 | 3.28 | -0.143 | -0.334
9 | ATACCAAGGTGATCGTGAGGTCGTTGAAACTAAC | 2.04 | 2.53 | 1.34 | 0.72 | 1.98 | 3.84 | 3.02 | 3.25
10 | GCAGACAGGTGAAACGAAGGTAACTCAGGGTGGC | 0.36 | 1.1 | 0.315 | -0.588 | 0.938 | 1.42 | -0.157 | -0.798
11 | CCTATTGGGCCATTCAGAGGTCATTGATCATATG | 4.13 | 4.69 | 3.34 | 1.48 | 3.41 | 3.37 | 1.54 | 3.79
12 | CAAACTAGGTCACGAAAGGTCAAAGACGAATGAC | 5.96 | 7.75 | 8.37 | 2.55 | 8.19 | 5.15 | 2.72 | 3.52
13 | TCGAGTAGGTCAGGGGCATTCAGAATGGCGTCGA | 2.9 | 3.14 | 3.99 | 0.647 | 2.5 | 1.6 | 0.0377 | 0.669
14 | TCATATAGGTAAACAGGTCAAAGTCCGTAAGTTA | 2.99 | 3.2 | 2.4 | 1.54 | 3.59 | 2.27 | 0.804 | 1.93
15 | CCTATTATTTGACCATAAGGGCAACCGAAGCTCG | 2.16 | 1.05 | 1.21 | 1.06 | 0.762 | 1.83 | 2.31 | 2.19
16 | ATCGAAAGGTCGAGGCGAGTATAGAGAAAGGGAA | 1.95 | 3.9 | 3.91 | 0.625 | 4.19 | 1.83 | -0.512 | 0.276
17 | CCTACTGGGCCATCAGGTCATAGATATCAACGTT | 2.46 | 2.03 | 1.95 | -0.116 | 1.28 | 3.09 | 2.91 | 1.11
18 | CCGACTGGGGCAGTAAGGTTACCATACCATCCGG | 1.56 | 0.667 | 0.917 | -1.01 | 0.78 | 1.87 | 1.08 | 0.0425
19 | GCGACTGGGGCAAAGCACGTTACCATAAGGTTGG | 0.0132 | 0.0263 | 0.422 | -0.0988 | 0.0282 | -0.139 | -0.582 | -0.524
20 | CAAACTAGGTCACCGGAAGGTCAAACTCCGCATG | 5.43 | 8.28 | 7.24 | 2.46 | 6.33 | 4.6 | 3.44 | 4.04
21 | CCACACAGGTGAGAAGGTAACTCAGCCTCGATTA | 0.713 | 0.766 | 0.648 | 0.395 | 0.675 | 0.428 | 0.324 | -0.221
22 | GGAAGGAGGGCAAAGTTGATAGCATCTGTCGACG | 1.91 | 2.07 | 1.55 | 1.37 | 1.89 | 1.04 | 0.664 | 1.44
23 | CGTCCAAGGTCAATGTCAGTGAAAGAGACTCGAA | 3.64 | 5.4 | 5.96 | 3.62 | 4.79 | 3.57 | 1.84 | 2.02
24 | ATCGAAAGGTCGAAGGTGAGTATGCCCACCCGAA | 2.54 | 4.34 | 3.76 | 1.32 | 5.13 | 2.04 | -0.289 | 0.413
25 | TCTGCTAGGTTAACGATGGTCAGCTAATCTGCTA | 0.605 | 0.561 | 0.688 | 0.00765 | 0.42 | 1 | -1.07 | -0.957
26 | TCTTGTAGTTCAACAGGAGGTTAAGAAAGATCGA | 2.2 | 4.32 | 2.05 | 2.02 | 2.16 | 2.17 | -0.466 | 1.11
27 | TCCATTAGTTGATTAGGGCAACCGAAACAGCGGA | 0.875 | 0.57 | 0.556 | 1.09 | 0.491 | 0.718 | 0.498 | 0.246
28 | TCGAGTAGGTTACCAATGGGGCATTCCGCTTTCT | 0.449 | 0.942 | 0.197 | 0.173 | 0.226 | -0.155 | -0.631 | -0.741
